PubChem BioAssay AID1159580 (chemical genetic matrix, 2015)
Among all 5,500 compounds or so, about 2,000 (36%) were called active. About 18% were inconclusive and are not listed. No stated cut-off is given here; in the data, active means normalized growth mostly below about 0.91 (no sharp cut-off); inconclusive means no clear call, values can overlap the other calls; inactive means mostly above about 0.92. This is one part of the list.

Assay: chemical genetic growth profiling, strain panel (AID 1159580);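 further: tested at 20 µM; growth read once vehicle control cultures reached saturation at 30 °C; 1 = growth at the plate median or of vehicle wells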
Settings: growth OD

Measured: normalized growth

CCCCOc1ccc(C(=O)CCN2CCCCC2)cc1
active: S. cerevisiae deletion strains, locus YJR066W, strain TOR1, stronger effect = lower value 0.67 | S. cerevisiae deletion strains, locus YJR075W, strain HOC1, stronger effect = lower value 0.66 | S. cerevisiae deletion strains, locus YKR001C, strain vps1, stronger effect = lower value 0.559 | S. cerevisiae deletion strains, locus YLL001W, strain dnm1, stronger effect = lower value 0.428 | S. cerevisiae deletion strains, locus YLR027C, strain aat2, stronger effect = lower value 0.888 | S. cerevisiae deletion strains, locus YLR039C, strain RIC1, stronger effect = lower value 0.426 | S. cerevisiae deletion strains, locus YLR058C, strain SHM2, stronger effect = lower value 0.85 | S. cerevisiae deletion strains, locus YLR102C, strain apc9, stronger effect = lower value 0.0845 | S. cerevisiae deletion strains, locus YLR262C, strain YPT6 (second series), stronger effect = lower value 0.662 | S. cerevisiae deletion strains, locus YLR262C, strain YPT6, stronger effect = lower value 0.523 | S. cerevisiae deletion strains, locus YLR268W, strain sec22, stronger effect = lower value 0.244 | S. cerevisiae deletion strains, locus YLR320W, strain mms22, stronger effect = lower value 0.565 | S. cerevisiae deletion strains, locus YLR330W, strain CHS5, stronger effect = lower value 0.0853 | S. cerevisiae deletion strains, locus YLR342W, strain FKS1 (second series), stronger effect = lower value 0.432 | S. cerevisiae deletion strains, locus YLR370C, strain arc18, stronger effect = lower value 0.85 | S. cerevisiae deletion strains, locus YLR371W, strain rom2, stronger effect = lower value 0.0987 | S. cerevisiae deletion strains, locus YLR418C, strain cdc73, stronger effect = lower value 0.267 | S. cerevisiae deletion strains, locus YML016C, strain PPZ1, stronger effect = lower value 0.17 | S. cerevisiae deletion strains, locus YML032C, strain rad52, stronger effect = lower value 0.748 | S. cerevisiae deletion strains, locus YML124C, strain tub3, stronger effect = lower value 0.552 | S. cerevisiae deletion strains, locus YMR058W, strain fet3, stronger effect = lower value 0.731 | S. cerevisiae deletion strains, locus YMR078C, strain ctf18, stronger effect = lower value 0.138 | S. cerevisiae deletion strains, locus YMR205C, strain PFK2, stronger effect = lower value 0.875 | S. cerevisiae deletion strains, locus YMR223W, strain ubp8, stronger effect = lower value 0.16 | S. cerevisiae deletion strains, locus YNL067W, strain RPL9B, stronger effect = lower value 0.589 | S. cerevisiae deletion strains, locus YNL071W, strain lat1, stronger effect = lower value 0.567 | S. cerevisiae deletion strains, locus YNL153C, strain GIM3, stronger effect = lower value 0.839 | S. cerevisiae deletion strains, locus YNL183C, strain NPR1, stronger effect = lower value 0.435 | S. cerevisiae deletion strains, locus YNL233W, strain BNI4, stronger effect = lower value 0.167 | S. cerevisiae deletion strains, locus YNL248C, strain rpa49, stronger effect = lower value 0.645 | S. cerevisiae deletion strains, locus YNL307C, strain MCK1, stronger effect = lower value 0.0713 | S. cerevisiae deletion strains, locus YNR049C, strain mso1, stronger effect = lower value 0.693 | S. cerevisiae deletion strains, locus YNR052C, strain pop2, stronger effect = lower value 0.864 | S. cerevisiae deletion strains, locus YOL006C, strain TOP1, stronger effect = lower value 0.248 | S. cerevisiae deletion strains, locus YOR001W, strain rrp6, stronger effect = lower value 0.833 | S. cerevisiae deletion strains, locus YOR061W, strain CKA2, stronger effect = lower value 0.691 | S. cerevisiae deletion strains, locus YOR069W, strain VPS5, stronger effect = lower value 0.558 | S. cerevisiae deletion strains, locus YOR136W, strain idh2, stronger effect = lower value 0.0967 | S. cerevisiae deletion strains, locus YOR184W, strain ser1, stronger effect = lower value 0.161 | S. cerevisiae deletion strains, locus YOR270C, strain vph1, stronger effect = lower value 0.275 | S. cerevisiae deletion strains, locus YOR316C, strain cot1, stronger effect = lower value 0.0893 | S. cerevisiae deletion strains, locus YPL051W, strain arl3, stronger effect = lower value 0.894 | S. cerevisiae deletion strains, locus YPL055C, strain LGE1, stronger effect = lower value 0.683 | S. cerevisiae deletion strains, locus YPL078C, strain atp4, stronger effect = lower value 0.507 | S. cerevisiae deletion strains, locus YPL241C, strain CIN2, stronger effect = lower value 0.882 | S. cerevisiae deletion strains, locus YPR119W, strain clb2, stronger effect = lower value 0.0832 | S. cerevisiae deletion strains, locus YPR163C, strain tif3, stronger effect = lower value 0.23 | S. cerevisiae deletion strains, locus YPR167C, strain met16, stronger effect = lower value 0.206 | S. cerevisiae deletion strains, strain wtn01, stronger effect = lower value 0.372 | S. cerevisiae strains, strain wild type, stronger effect = lower value 0.647
inactive: S. cerevisiae deletion strains, locus YKL009W, strain mrt4, stronger effect = lower value 0.902 | S. cerevisiae deletion strains, locus YKL068W, stronger effect = lower value 0.994 | S. cerevisiae deletion strains, locus YKL085W, strain MDH1 (second series), stronger effect = lower value 0.973 | S. cerevisiae deletion strains, locus YKL085W, strain MDH1, stronger effect = lower value 0.973 | S. cerevisiae deletion strains, locus YKL160W, strain elf1, stronger effect = lower value 0.918 | S. cerevisiae deletion strains, locus YKR026C, strain gcn3, stronger effect = lower value 0.996 | S. cerevisiae deletion strains, locus YKR091W, strain srl3, stronger effect = lower value 0.999 | S. cerevisiae deletion strains, locus YLL026W, stronger effect = lower value 0.948 | S. cerevisiae deletion strains, locus YLL041C, strain sdh2, stronger effect = lower value 0.981 | S. cerevisiae deletion strains, locus YLR113W, strain HOG1, stronger effect = lower value 1.03 | S. cerevisiae deletion strains, locus YLR221C, strain rsa3, stronger effect = lower value 0.952 | S. cerevisiae deletion strains, locus YLR258W, strain gsy2, stronger effect = lower value 0.95 | S. cerevisiae deletion strains, locus YLR342W, strain FKS1, stronger effect = lower value 0.985 | S. cerevisiae deletion strains, locus YLR357W, strain rsc2, stronger effect = lower value 1.03 | S. cerevisiae deletion strains, locus YLR384C, strain iki3, stronger effect = lower value 0.976 | S. cerevisiae deletion strains, locus YML120C, strain ndi1, stronger effect = lower value 0.973 | S. cerevisiae deletion strains, locus YMR125W, strain sto1, stronger effect = lower value 0.927 | S. cerevisiae deletion strains, locus YMR129W, stronger effect = lower value 0.99 | S. cerevisiae deletion strains, locus YMR231W, strain pep5, stronger effect = lower value 0.972 | S. cerevisiae deletion strains, locus YMR263W, strain SAP30, stronger effect = lower value 0.916 | S. cerevisiae deletion strains, locus YMR307W, strain GAS1, stronger effect = lower value 0.727 | S. cerevisiae deletion strains, locus YNL209W, strain ssb2, stronger effect = lower value 0.981 | S. cerevisiae deletion strains, locus YNL250W, strain rad50, stronger effect = lower value 0.986 | S. cerevisiae deletion strains, locus YNL271C, strain bni1, stronger effect = lower value 0.94 | S. cerevisiae deletion strains, locus YNL298W, strain CLA4, stronger effect = lower value 0.96 | S. cerevisiae deletion strains, locus YNL322C, strain KRE1 (second series), stronger effect = lower value 1.03 | S. cerevisiae deletion strains, locus YOL012C, strain htz1 0.354 | S. cerevisiae deletion strains, locus YOL147C, strain pex11, stronger effect = lower value 0.965 | S. cerevisiae deletion strains, locus YOR070C, strain gyp1, stronger effect = lower value 0.938 | S. cerevisiae deletion strains, locus YOR080W, strain dia2, stronger effect = lower value 0.975 | S. cerevisiae deletion strains, locus YOR083W, strain WHI5, stronger effect = lower value 0.952 | S. cerevisiae deletion strains, locus YOR106W, strain vam3, stronger effect = lower value 0.97 | S. cerevisiae deletion strains, locus YOR144C, strain elg1, stronger effect = lower value 0.994 | S. cerevisiae deletion strains, locus YOR231W, strain MKK1, stronger effect = lower value 1.03 | S. cerevisiae deletion strains, locus YOR265W, strain rbl2, stronger effect = lower value 0.968 | S. cerevisiae deletion strains, locus YOR290C, strain snf2, stronger effect = lower value 0.882 | S. cerevisiae deletion strains, locus YPL106C, strain sse1, stronger effect = lower value 1.1 | S. cerevisiae deletion strains, locus YPL240C, strain hsp82, stronger effect = lower value 1 | S. cerevisiae deletion strains, locus YPL256C, strain CLN2, stronger effect = lower value 1.01 | S. cerevisiae deletion strains, locus YPR141C, strain kar3, stronger effect = lower value 0.981
